Pf Dd2 inh: qHTS Primary assay for Inhibitors of Plasmodium falciparum Dd2 growth in vitro; P. falciparum Dd2 growth, SYBR Green, 72 h; Potency, µM (titrated, usually from 28.9 µM), without a hit: at the highest dose activity, negative = inhibition, most hits filed as inhibitors; actives 4.3% (n = 120,000); active = well fitted inhibition curve with a large enough effect;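 also: plate controls were DMSO vehicle for no effect and reference drug for full effect; nearly all actives have a fitted effect of over 65% in size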
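Infected erythrocytes (Dd2, 0.3% parasitemia, 2.5% hematocrit final) are added to compound in RPMI-1640/Albumax II medium, grown 72 h at 37C in low oxygen, then lysed with saponin/Triton-X containing SYBR Green and read by fluorescence.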
An asterisk follows results filed as active; [ ] = remark or other dose. Only a selection was taken, and hits are over-represented in it overall. Potency is read from the fitted curve at half-maximal effect.

For CCn1cc(S(=O)(=O)N2CC[C@H](c3nc(C)no3)[C@H](NC(=O)C3CC3)C2)cn1 the results were Pf Dd2 inh 8%.
COc1nc2nc(CCc3ccccc3)n(C)c2cc1Nc1ccncn1 was read as Pf Dd2 inh -12%[44.1 µM].
`C#CCN(C)Cc1nc(C2(O)CCN(C3CCC3)CC2)cs1` gave Pf Dd2 inh 10µM*.
Screening O=C(NC1CCCCC1)N[C@H]1[C@H](O)[C@@H](N2CCN(c3ccccc3)CC2)[C@@H]2OC[C@H]1O2 returned Pf Dd2 inh -15%[44.1 µM].
O=C(CC1CCOC2(CCN(S(=O)(=O)Cc3ccccc3F)CC2)C1)NC1CC1 (stereo not drawn) was read as Pf Dd2 inh inactive.
Cc1ncoc1C(=O)N1CCC(N2CC(OCC3CC3)C23CCOCC3)CC1 (stereo not drawn) was read as Pf Dd2 inh -7%.
`COCc1cc(C[C@@H]2CC[C@H](O)[C@@H](CN(C(=O)Nc3ccccc3)C(=O)Nc3ccccc3)O2)no1` gave Pf Dd2 inh -16%.
For O=C(COc1ccc2nncn2n1)N1CCCC(c2ccn[nH]2)C1 (stereo not drawn) the results were Pf Dd2 inh 14%.
CN(C)Cc1cc(C[C@@H]2C[C@H](NC(=O)CC(C)(C)C)C2(C)C)no1 was read as Pf Dd2 inh 14µM*.
Screening CCC(=O)N1c2ccccc2CC1C(=O)NCCCN1CCN(c2ccc(F)cc2)CC1 (stereo not drawn) returned Pf Dd2 inh -13%.
COc1cccc(C(=O)N2CCCN(c3cc(-c4ccc(Cl)cc4)[nH]n3)CC2)c1 was read as Pf Dd2 inh 4µM*.
`COc1cc(CNCC2CCOCC2)ccc1OCC(O)CN(C)C1CCCCC1` (stereo not drawn) gave Pf Dd2 inh 13µM*.
Screening COc1ccc(C(=O)NCCn2cccc2-c2nc(-c3ccccc3)no2)cc1F returned Pf Dd2 inh 5µM*.
Cc1ccoc1C(=O)N1CC(F)(F)C[C@H]1c1nnc(C2CC2)o1 was read as Pf Dd2 inh -14%.
For O=C(Nc1ccc2ncnc(N3CCCCC3)c2c1)c1cc(F)cc(F)c1 the results were Pf Dd2 inh -20%.
For CCn1c(CO)nnc1C1CC(NC(=O)c2sccc2N)C1 (stereo not drawn) the results were Pf Dd2 inh -24%.
For CSCc1noc(Cn2nc(-c3ccccc3)c3ccccc3c2=O)n1 the results were Pf Dd2 inh -18%.
For c1cc(N2CCCCC2)ccc1-c1n[nH]c(C2CCOC2)n1 (stereo not drawn) the results were Pf Dd2 inh -24%.
COc1ccc(CNC(=O)Cn2ccn3nc(-c4ccc(F)cc4)c(CO)c3c2=O)cc1OC was read as Pf Dd2 inh inactive.
COC(=O)c1ccc2nc(CO[C@H]3CN(Cc4cnn(C)c4)C[C@H]3F)[nH]c2c1 was read as Pf Dd2 inh -22%[44.1 µM].
For CN(Cc1cnc2ccccc2c1)C(=O)c1ccc(CCC(C)(C)O)cc1 the results were Pf Dd2 inh -29%.
CNC(=O)[C@@H]1CN(Cc2ccc3c(c2)CCO3)C[C@H]1c1nc(COC)no1 was read as Pf Dd2 inh 24%.
COc1cc(NC(=O)c2cc3n(n2)CC(c2ccc(Br)cc2)OC3)cc(OC)c1OC (stereo not drawn) was read as Pf Dd2 inh inactive.
O=C1CC(c2ccccc2)N(C(=O)c2ccsc2)CCCCCN1 (stereo not drawn) was read as Pf Dd2 inh -6%.
`CCN(CC)S(=O)(=O)NC1CCCN(CCCc2ccccc2)C1` (stereo not drawn) gave Pf Dd2 inh -2%.
For Cc1ccc(-c2cn3c(n2)sc2cc(C(=O)NC4CCCCCC4)ccc23)cc1 the results were Pf Dd2 inh 1%.
For COc1cccc(OCc2nc(C(=O)N(C)Cc3cnc4ccccn34)co2)c1 the results were Pf Dd2 inh -3%.
`O[C@@H]1C[C@@H](c2nc(-c3ccc4c(c3)OCO4)no2)N(Cc2ccccn2)C1` gave Pf Dd2 inh inactive.
For COc1ccc(C(=O)N2CCc3onc(-c4ccc(C(F)(F)F)cc4)c3C2)o1 the results were Pf Dd2 inh -7%.
`COc1ccc(-c2cc(-c3c(C)noc3C)c3cncn3c2)cc1` gave Pf Dd2 inh 5µM*.
Screening Cc1ccc(-c2noc(CCCc3nc(-c4cccnc4)no3)n2)nn1 returned Pf Dd2 inh inactive.
COc1cccc(C(=O)N2CC[C@@H]3CN(S(C)(=O)=O)[C@@H]3C2)c1C was read as Pf Dd2 inh inactive.
`Cc1ccc(C(=O)N2CC(Oc3ccc(F)cc3C)C2)cc1` gave Pf Dd2 inh 11µM*.
Screening CCOC(=O)Cc1cc(C(=O)Nc2ccc(Br)cc2)sc1-c1ccc(C)cc1 returned Pf Dd2 inh 7.1µM*.
`COC(=O)c1ccc2nc(CO[C@H]3CN(Cc4cccnc4)C[C@H]3F)[nH]c2c1` gave Pf Dd2 inh -21%[44.1 µM].

Compound activity deposited in PubChem BioAssay by National Center for Advancing Translational Sciences (NCATS).
